APE1 inh: APE1 (human) endonuclease inhibition; Potency, µM (doses to about 65.8 µM), inactives show at the top dose activity change, negative = inhibition, hits mostly inhibitors; P27695; AID 2517; hit rate 0.35% among 350,000; recombinant APE1, TAMRA/BHQ-2 abasic DNA cleavage fluorescence;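 note: potency is the fitted concentration of half-maximal effect; plate controls were vehicle for no effect and reference inhibitor for full effect; nearly all actives have a fitted effect of over 55% in size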
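APE1 at 0.75 nM final was preincubated with compound 15 min at room temperature, then 50 nM double-stranded THF abasic-site substrate (5'-TAMRA/3'-BHQ-2) was added. Fluorescence (ex 525/em 598 nm) was read kinetically; third-minus-first read gave activity.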
Tb PGK inh: inhibitors of T. brucei phosphoglycerate kinase; P07378; PGK/GAPDH coupled, Kinase-Glo luminescence, 60 min; Potency, µM (doses to about 57.5 µM), for inactives: at the highest dose activity change, negative = inhibition, usual class: inhibitors; hit rate 0.043% among 380,000; note: potency is the fitted concentration of half-maximal effect; % is set by controls: 0 for no effect and ±100 for the full control effect; nearly all actives have a fitted effect of over 60% in size
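Luminescent ATP detection (Kinase-Glo Plus) follows a 60-minute room-temperature incubation, with wells lacking PGK as controls. Buffer: 100 mM TEA (pH 7.6), 5 mM MgCl2, 0.01% Tween-20. Coupling enzyme GAPDH (100 nM final) supplies unstable 1,3-BPG in-well.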
FEN1 inh-1: inhibitors of human flap endonuclease 1. hit rate 0.35% among 390,000. AID 588795. Recombinant FEN1 flap cleavage, fluorescence, 15 min. Potency, µM (highest dose often 114 µM), for the others: top-dose activity change, negative = inhibition, usual class: inhibitors. P39748; note: potency is the fitted concentration of half-maximal effect; % is set by controls: 0 for no effect and ±100 for the full control effect; nearly all actives have a fitted effect of over 65% in size
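Steps: FEN1 (10 nM) dispensed; compound added by pin tool; 15 min at room temperature; substrate added to 50 nM final; reads at 0 min and 15 min; data normalized and fitted (four-parameter Hill).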
Tb PFK block: T. brucei PFK enzyme inhibition | O15648 | T. brucei PFK, ADP-Glo luminescence | Potency, µM (titrated, usually from 57.5 µM), inactives show at the highest dose activity, negative = inhibition, usual class: inhibitors | hit rate 0.17% among 330,000 | AID 485367;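 note: potency is the fitted concentration of half-maximal effect; 0% = uninhibited 1x PFK enzyme wells and -100% = no-enzyme wells; nearly all actives have a fitted effect of over 60% in size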
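PFK 1.25 nM, F6P 0.5 mM, ATP 0.1 mM, 0.1 M TEA pH 8.0, 5 mM MgCl2, 0.01% Tween20, 0.1% BSA; 45 min RT. ADP-Glo readout. qHTS titration up to 57 uM; curves fitted, compounds curve-classed.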
TDP1 block: blocks human tyrosyl-DNA phosphodiesterase 1; Q9NUW8; recombinant TDP1, AlphaScreen DNA substrate cleavage; Potency, µM (titrated, usually from 130 µM), for the others: at the highest dose activity change, negative = inhibition, most hits filed as inhibitors; hit rate 0.28% among 350,000; AID 485290; note: potency is the fitted concentration of half-maximal effect; % is set by controls: 0 for no effect and ±100 for the full control effect; nearly all actives have a fitted effect of over 40% in size
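Here, a 5' biotin and 3' phosphotyrosine-FITC DNA oligonucleotide reports Tdp1 activity: intact substrate bridges AlphaScreen beads, while cleavage leaves a 3' phosphate and drops signal. All incubations at room temperature.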
PI4K2A inh: PI4K2A (human) kinase inhibition. Q9BTU6. purified PI4K2A, ADP-Glo luminescence, 1 h; stronger effect = lower value. activity change, negative = inhibition, % at 76.9 µM. hit rate 0.13% among 420,000; in the data active = activity change below about -50%; inconclusive = mostly about -30% to -49%;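 note: -100% = wells without enzyme as full effect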
Target sequence (Q9BTU6 whole entry, looked up): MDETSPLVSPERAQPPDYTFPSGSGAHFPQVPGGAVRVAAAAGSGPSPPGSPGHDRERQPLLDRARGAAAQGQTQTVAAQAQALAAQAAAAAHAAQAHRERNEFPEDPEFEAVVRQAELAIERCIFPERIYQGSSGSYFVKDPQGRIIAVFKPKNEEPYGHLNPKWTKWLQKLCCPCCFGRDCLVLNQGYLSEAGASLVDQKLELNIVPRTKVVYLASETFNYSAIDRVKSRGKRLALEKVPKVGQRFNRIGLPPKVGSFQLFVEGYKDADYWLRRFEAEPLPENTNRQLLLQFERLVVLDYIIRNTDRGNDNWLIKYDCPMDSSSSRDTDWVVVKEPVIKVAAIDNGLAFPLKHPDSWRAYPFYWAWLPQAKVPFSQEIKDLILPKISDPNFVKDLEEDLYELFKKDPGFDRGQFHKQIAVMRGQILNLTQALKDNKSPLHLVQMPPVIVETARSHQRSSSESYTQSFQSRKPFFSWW
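Compounds are screened against recombinant PI4K2A using PI as substrate and ATP, the latter dispensed at 300 microM. Reactions run one hour at ambient temperature before ADP-Glo detection; full inhibition defined by wells lacking enzyme.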
FEN1 inh-2: FEN1 inhibition, cherry-pick retest. shares compounds with FEN1 inh-1. FEN1 flap cleavage, TAMRA/BHQ2 fluorogenic DNA substrate. AID 720498. Potency, µM, hits mostly inhibitors. hit rate 79% among 880; note: potency is the fitted concentration of half-maximal effect; nearly all actives have a fitted effect of over 60% in size
Starred values were filed as active, the others as inactive; i = inactive; u = inconclusive; x = no result shown; [ ] = dose if it differs, or a comment. Only some compounds are listed: those with a hit (about 0.8% of all), similar ones and a draw of the others. Unless noted, calls come from the whole dose curve; as a rule, active = well fitted curve in the direction sought with a large enough effect; inconclusive = small, poorly fitted or top-dose-only effect, or another doubt; inactive = no such curve, though single readings can be large; an effect the other way counts as inactive or inconclusive.

SMILES	APE1 inh	Tb PGK inh	FEN1 inh-1	Tb PFK block	TDP1 block	PI4K2A inh	FEN1 inh-2
Nc1ccc2cc3[nH]c4cc(N)ccc4c3nc2c1	x	-14%	11µM*	x	x	-15	12*
CNC(=O)c1cnn(-c2nc(N)c3ncn([C@@H]4O[C@H](CO)[C@@H](O)[C@H]4O)c3n2)c1	x	x	x	x	x	2	x
CCn1cnc2c(Nc3cc(F)cc(F)c3)nc(C(=O)COc3c(F)c(F)cc(F)c3F)nc21	x	x	x	x	0%	x	x
COc1ccccc1NC(=O)Nc1ccc(Cl)c(S(=O)(=O)Nc2ccccc2OC)c1	33%	5%	-11%	-9%	6%	-3	x
CN(C)CCNc1ccc(CO)c2sc3ccc(O)cc3c(=O)c12	x	-10%	22µM*	x	x	5	17*
CCOc1cc(/C=C2\SC(=S)N(NC(=O)c3cccnc3)C2=O)ccc1O	u	-17%	u	-11%	-2%	-18	85*
Cc1ccc(SC[C@H](c2ccccc2)N2CCN(CCc3ccccc3)CCC2=O)cc1	-7%	4%	-25%	-1%	7%	-1	x
N#Cc1nc(Nc2cccc(F)c2)nc(NC2CCCC2)n1	x	x	x	x	-4%	x	x
COc1ccc(-c2cc(=O)c3ccc(O)cc3o2)cc1	1%	10%	6%	x	8%	-1	x
O=[N+]([O-])c1ccc(/C=N/Nc2nc(N3CCCCCC3)nc(N3CCCCCC3)n2)o1	8%	-6%	35µM*	0%	5%[56.1 µM]	0	38*
Cc1cccc(C)c1NC(=O)COC(=O)c1ccc([N+](=O)[O-])o1	u	i	u	-5%	8%	-19	13*
COc1ccc(Cn2ncc3c4sc(C)cc4n(C)c3c2=O)cc1F	x	x	x	x	-3%	x	x
COc1ccc2nc(C)cc(N/N=C/c3cccc(OC)c3O)c2c1	-24%	0%	14µM*	-6%	x	1	9.5*
O=C(NCc1ccco1)c1cnc2n(c1=O)CCS2	13%	-1%	-7%	3%	-4%	-3	x
N#C/C(=C\c1ccc(O)c(O)c1)C(=O)Nc1cccc2ncccc12	3µM*	u	45µM*	17%	x	u	u
CCOC(=O)c1cnc2c(ccc3ccccc32)c1NCCCN(C)C	-31%	-7%	50µM*	-9%	x	-12	38*
O=C1c2c(O)cccc2[C@H]([C@@H]2O[C@H](CO)[C@@H](O)[C@H](O)[C@H]2O)c2cc(CO)cc(O)c21	-3%	x	x	x	x	x	x
CCCN(CCC)CCCNC(=O)c1cc2c(-c3ccc(Cl)cc3)nn(C)c2s1	x	-4%	u	x	5%	3	u
Nc1ccc2ccc(O)cc2c1	x	-6%	u	x	x	0	x
O=C(NC1CC1)c1cc(-c2cccs2)on1	9%	x	x	x	x	x	x
O=C(NC1CCC1)O[C@H]1CC[C@@]23CCCN2C(=O)CCC[C@H]3C1	x	x	x	x	x	1	x
Cc1[nH]c2ccccc2c1C(=O)C(C)OC(=O)c1ccc([N+](=O)[O-])o1 (configuration not stated)	-1%	-2%	u	-9%	9%	-5	19*
CN(C)c1ccc(C(=C2C=CC(=[N+](C)C)C=C2)c2ccccc2)cc1	-4%	x	x	x	25%	-10	x
Cc1c(Cl)cccc1NS(=O)(=O)c1cc2c(cc1Cl)CCC(=O)N2	x	x	x	x	1%	x	x
CCOc1cc(/C=C2\SC(=S)N(C(C(=O)O)c3ccccc3)C2=O)ccc1O (configuration not stated)	12%	i	u	-15%	-3%	-8	85*
SMILES	APE1 inh	Tb PGK inh	FEN1 inh-1	Tb PFK block	TDP1 block	PI4K2A inh	FEN1 inh-2
COC(=O)c1ccccc1-c1c2ccc(=N)cc-2oc2cc(N)ccc12	27µM*	-11%	28µM*	-5%	8%	-1	67*
O=C1CN(C(=O)C2CCCCC2)C=CN1CCc1ccccc1Br	x	x	x	x	x	2	x
CC(C)(C)n1ncc2c(=O)n(Cc3ccc(C#N)cc3)cnc21	2%	x	-136%	x	x	x	x
CCCc1nn(C)c2c(=O)[nH]c(-c3ccccc3OCC)nc12	0%	4%	5%	3%	1%	1	x
CN1CCc2c(sc(/N=C/c3c[nH]c4ccccc34)c2C(N)=O)C1	-4%	-1%	u	u	u	-6	76*
CN(C)CCCNc1cc(N2CCN(C3CCCCC3)CC2)c2noc3c2c1C(=O)c1ccccc1-3	x	i	11µM*	x	12%	-14	30*
Cc1cc[n+](CCC2CCCCC2)cc1	x	x	2%	x	x	x	x
O=S(=O)(O)c1cc(Cl)cc(N=Nc2ccc(O)cc2O)c1O	x	u	56µM*	x	x	-18	85*
Cc1ccc(C)c(NC(=O)c2cccc3c2-c2ccccc2C3=O)c1	x	x	x	x	x	-5	x
COc1ccccc1CNC(=O)COC(=O)c1ccc([N+](=O)[O-])o1	u	7%	u	-10%	1%[56.1 µM]	-8	30*
CC(=O)Oc1ccc2c(c1)CC[C@@H]1[C@@H]2CC[C@]2(C)[C@@H](O)CC[C@@H]12	13%	x	x	x	x	-1	x
Cc1csc(N=Cc2ccc([N+](=O)[O-])o2)n1	x	-13%	x	x	x	u	30*
Cc1cccc2c(N=NC(=O)c3ccc(NS(=O)(=O)c4cccs4)cc3)c(O)[nH]c12	u	u	u	20%	50µM*	-3	34*
Nc1c(-c2ccccc2)cc[nH]c1=O	x	x	x	x	5%	x	x
Cc1cc2c(=Cc3ccc(N(C)C)cc3)c3ccccc3n2[n+]1C	x	-13%	14µM*	x	x	-13	27*
COc1cc(/C=C2\SC(=O)N(CC(=O)Nc3ccc(C)cc3)C2=O)cc(Cl)c1OCC(=O)O	5.3µM*	u	u	-21%	x	-10	67*
COc1ccc(C2Nc3ccccc3C(=O)N2Cc2ccccc2Cl)cc1COc1ccc(NC(C)=O)cc1 (configuration not stated)	x	x	x	x	1%	x	x
O=C(O)[C@H]1/C(=C/CO)O[C@@H]2CC(=O)N21	-3%	x	x	x	x	x	x
CCCc1c(C)[nH]c2ccc(C(=O)O)cc2c1=S	22µM*	u	45µM*	-7%	u	-14	43*
